# This excerpt belongs to a sample that is enriched for hits.
# Dicer processing – inhibitors of human Dicer processing of pre-microRNA; z-score at 25 µM; AID 1347074; cat-ELCCA pre-miR-21 Dicer processing, chemiluminescence; hits give high values; actives 6% (n = 47,000); Q9UPY3; in the data active = z-score above about 3, passing the limit was not always enough;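 also: plate controls were vehicle for no effect and no enzyme for full effect; higher signal means more uncleaved substrate so more Dicer inhibition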
# Active calls of the source: *.
SMILES,Dicer processing
Cc1nc2c(C)cccc2c2c1CCN2c1ccccc1F,3.21*
O=S(=O)(Cc1ccccc1)C1CCCCC1O (stereo unspecified),3.1*
N#CCCN(Cc1ccccc1)C(=O)c1ccc(Cl)cc1,-1.22
Cc1ccsc1/C=C/c1ccnc(Sc2ncccc2[N+](=O)[O-])n1,0.05
CCOc1cc(C2c3c(oc4ccc(C)cc4c3=O)C(=O)N2Cc2ccc(OC)cc2)ccc1O (stereo unspecified),3.15*
Nc1ncnc2c1nc(SCCC(=O)O)n2Cc1ccccc1,-0.23
NC(=O)C1CCN(C(=O)N2c3ccccc3Sc3ccccc32)CC1,2.17
Cc1ccc(Sc2ncccc2-n2c(C)ccc2C)cc1,-1.25
COc1ccc(OC)c(NC(=O)/C=C/c2ccc(N3CCC(c4ccccc4OC)CC3)c([N+](=O)[O-])c2)c1,1.04
C/C(=N\N=C1/NC(=O)CS1)c1ccc(Cl)s1,-0.34
Cc1nc(-c2ccc(S(=O)(=O)N3CCCCCC3)s2)cs1,-1.03
CC(NC(=O)NC(C)(C)C)c1ccccc1 (stereo unspecified),0.43
COc1ccc(/C(O)=C2\C(=O)C(=O)N(CCCN3CCOCC3)C2c2ccc(OC)cc2)cc1 (stereo unspecified),0.7
O=C1C(=O)N2C(=C1C(=O)N1CCCCC1)c1ccccc1CC21CCCC1,-0.81
Nc1ccc2oc(-c3ccc(F)cc3)nc2c1,3.69*
c1ccc2c(c1)N=C(NNC1=Nc3ccccc3SC1)CS2,3.83*
O=C1CC(NCCc2c[nH]c3ccccc23)C(=O)N1c1cccc(Cl)c1 (stereo unspecified),0.63
COc1ccc2[nH]c(C)c(CN3CCCC3)c(=O)c2c1,0.96
CCOC(=O)N/N=C(\C)c1ccc(C#N)cc1,-0.88
O=S(=O)(CS(=O)(=O)Oc1ccc(Cl)cc1Cl)Oc1ccc(Cl)cc1Cl,2.3
COc1ccc2c(c1)C(C)=CC(C)(C)N2C(=O)CSc1nnc(C)s1,-1.95
COc1ccc(-c2nc3cc(OC)c(OC)cc3c(=O)o2)cc1,2.05
OC1CCN(CC(O)COc2ccc(Cl)c(Cl)c2)CC1 (stereo unspecified),-0.59
C=CCNc1nc(C2(C)CC3(CC(C)OC3=O)C(=O)O2)cs1 (stereo unspecified),3.48*
NC(=O)Cn1cc(C(=O)c2ccco2)c2ccccc21,-0.25
SMILES,Dicer processing
O=C1CC(c2ccc(Cl)cc2)CC2=C1C(c1ccc3c(c1)OCO3)Nc1ccccc1N2 (stereo unspecified),-2.82
CCOC(=O)c1ccc2nc(C)c(C)nc2c1,4.76*
Cc1ccc(C(=O)OCC(=O)C(C)(C)C)cc1N1C(=O)c2c(C)nc3ccccc3c2C1=O,3.22*
Clc1ccc(OCCSc2n[nH]c3nc4ccccc4n23)cc1,2.43
CCOc1cccc(C2Nc3c(C)cc(C)cc3-c3cc(C)nn32)c1O (stereo unspecified),2.6
CS(=O)(=O)c1ccc2nc(NC(=O)Cc3ccc(Br)cc3)sc2c1,5.28*
O=C1SC(Nc2cccc(F)c2)C(=O)N1c1ccccc1 (stereo unspecified),7.29*
CN(C)S(=O)(=O)N(CC(=O)Nc1ccc(Br)c(Cl)c1)c1ccccc1,2.34
Clc1ccc(CSc2nnc3c(n2)OC=Nc2ccccc2-3)cc1,2.25
O=[N+]([O-])c1ccc(Sc2c(-c3ccc(Br)cc3)nc3ccccn23)cc1,-1.92
CC1=C(C(=O)OCC2CCCO2)C(c2cccc(Oc3ccccc3)c2)C2=C(CCCC2=O)N1 (stereo unspecified),1.11
Cc1ccc(C)n1-c1ccc(SCC(=O)O)cc1,1.96
N/C(=N\S(=O)(=O)c1cc(Cl)sc1Cl)c1ccc(Cl)cc1,1.42
CCc1ccc(Nc2nc(=O)[nH]nc2C)cc1,0.31
COc1ccc2c(c1)CCc1sc(NC(C)=O)nc1-2,3.45*
CCc1nc(N)nc2c1C(=O)CC(C)(C)C2,-2.78
C=CCNc1nc(C2(C)CC3(CC(COCC(C)C)OC3=O)C(=O)O2)cs1 (stereo unspecified),3.12*
O=C(O)CCSc1nnc(-c2ccccc2)o1,-0.79
CCOC(=O)c1c(C)nn(-c2ccc(NC(=O)Nc3cccc(Cl)c3C)cc2)c1C,-1.68
COc1ccc(/C=C(\C#N)C(N)=O)cc1Br,-0.73
COc1cccc(-c2nnc(SCc3ccc(Br)cc3)o2)c1,0.26
O=C1C2C(c3ccc(F)cc3)OC3(C(=O)c4ccccc4C3=O)C2C(=O)N1Cc1ccc(Cl)cc1 (stereo unspecified),-1.16
CC1=C(C(=O)OC2CCCCC2)C(c2cccc(Cl)c2)C2=C(CCCC2=O)N1 (stereo unspecified),1.21
O=C(O)C12CC3CC(C1)CC(c1ccc([N+](=O)[O-])cc1)(C3)C2,-2.09
O=C1c2oc3ccc(F)cc3c(=O)c2C(c2cccc(O)c2)N1Cc1ccc(F)cc1 (stereo unspecified),-1.16
SMILES,Dicer processing
Cn1c(=O)c2c(nc(NCCN)n2Cc2ccc(F)cc2)n(C)c1=O,1.31
Cc1ccc(C(=O)c2oc3ccccc3c2N)cc1,0.43
CCOC(=O)/C(N=Nc1ccccc1)=C(\C)O,-0.06
CCCCOc1ccc(N2C(=O)C3C4c5ccccc5C(CO)(c5ccccc54)C3C2=O)cc1 (stereo unspecified),3.34*
O=c1nc(Nc2ccc(OC(F)(F)F)cc2)c2ccccc2o1,0.39
COc1ccccc1-c1nc(S(=O)(=O)c2ccc(Br)cc2)c(N2CCOCC2)o1,0.57
COc1ccc2nc3ccccc3c(N)c2c1,3.98*
CC1=C(C(=O)OC(C)C)C(c2ccc(O)cc2)C2=C(CC(c3ccccc3)CC2=O)N1 (stereo unspecified),0.73
C/C=C(\C)c1nnc(NCC(C)(C)C)s1,0.2
N#C/C(=C\Nc1ccc(Cl)cn1)S(=O)(=O)c1ccc(Cl)cc1,1.2
COC(=O)c1c(C)nn(C(=O)c2ccc(Cl)cc2)c1-c1snnc1C,0.43
COc1ccc(C2Oc3ccccc3C3CC(c4ccccc4O)=NN32)cc1OC (stereo unspecified),4.75*
Cc1n[nH]c(=O)nc1NCC1CCCO1 (stereo unspecified),5.76*
Cc1cc(C(C)(C)C)cc(S(=O)(=O)Nc2ccc(O)c(Sc3ncn[nH]3)c2)c1C,8.25
Clc1nc(NCCN2CCOCC2)nc(NC2CCCCC2)n1,1.69
Cn1c2c(c(=O)n(C)c1=O)CN(CCCC(=O)O)CN2,-1.85
Cc1cc(CNC(=O)c2cc(F)cc3c2OCOC3)no1,-0.37
CCOC(=O)NC(=O)c1ccc2ccccc2n1,-0.38
N#Cc1c2n(c3c(=O)n(CC(=O)c4ccc(Cl)cc4)cnc13)CCCCC2,2.62
O=C(Cn1c(=O)oc2cccnc21)Nc1ccccc1,-0.65
CSc1cccc(NC(=O)NCc2ccccc2)c1C,-0.74
CCOC(=O)C(C#N)Cc1c(C)c(C)c(C)c(C)c1C (stereo unspecified),1
COc1ccc(C2CC(=O)C3=C(C2)NC(C)=C(C(=O)OC(C)C)C3c2ccccc2OC)cc1OC (stereo unspecified),1.03
Nc1ccc(S(=O)(=O)Nc2c(F)cccc2Cl)cc1,-0.74
CCOC(=O)C(NC(C)=O)(Nc1ccc(C(O)(C(=O)OCC)C(F)(F)F)cc1C)C(F)(F)F (stereo unspecified),2.69
COc1cccc(C2Oc3ccccc3C3CC(c4ccccc4O)=NN32)c1 (stereo unspecified),3.83
Cc1nn(C)c(N2CCOCC2)c1[N+](=O)[O-],-0.97
Cc1ccc(C(CC(=O)c2ccco2)SCCO)cc1 (stereo unspecified),-1.85
O=C1C2C3c4ccccc4C(C(=O)O)(c4ccccc43)C2C(=O)N1c1ccc(Br)cc1 (stereo unspecified),2.33
